Compound activity deposited in PubChem BioAssay by National Center for Advancing Translational Sciences (NCATS).
Most compounds without a hit are left out; they make up all but 7.4% or so of the library.
FLuc counter: qHTS profiling assay for firefly luciferase inhibitor/activator using purifed enzyme and Km concentrations of substrates (counterscreen for miR-21 project); Luciferin 4-monooxygenase (Photinus pyralis), P08659; purified FLuc, Km substrates, luminescence inhibition; Potency, µM (titrated, usually from 57.5 µM), hits mostly inhibitors; hit rate 6.9% among 360,000; further: nearly all actives have a fitted effect of over 55% in size
Target sequence (P08659 whole entry, looked up): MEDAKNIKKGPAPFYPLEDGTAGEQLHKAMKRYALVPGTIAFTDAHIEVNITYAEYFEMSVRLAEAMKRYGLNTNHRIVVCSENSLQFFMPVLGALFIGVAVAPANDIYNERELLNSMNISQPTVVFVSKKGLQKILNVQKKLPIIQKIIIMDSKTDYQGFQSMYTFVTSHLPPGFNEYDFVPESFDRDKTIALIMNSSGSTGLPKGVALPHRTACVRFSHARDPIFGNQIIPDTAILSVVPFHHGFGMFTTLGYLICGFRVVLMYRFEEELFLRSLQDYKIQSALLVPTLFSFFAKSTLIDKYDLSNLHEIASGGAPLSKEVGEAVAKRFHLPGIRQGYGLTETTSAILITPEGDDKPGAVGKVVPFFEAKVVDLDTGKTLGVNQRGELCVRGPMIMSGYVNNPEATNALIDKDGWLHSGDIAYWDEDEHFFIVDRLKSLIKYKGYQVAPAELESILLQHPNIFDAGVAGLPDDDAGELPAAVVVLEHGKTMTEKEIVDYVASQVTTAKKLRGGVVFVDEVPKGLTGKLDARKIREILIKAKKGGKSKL
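Purified P. pyralis luciferase (10nM final) with 10uM D-luciferin and 10uM ATP (Km levels) in 50mM Tris acetate pH 7.5, 10mM Mg acetate, 0.01% Tween-20, 0.05% BSA; qHTS 6-point titration, ~60 µM downward; luminescence read.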
NPC1 prom act: qHTS Assay for NPC1 Promoter Activators. Huh7 NPC1 promoter luciferase reporter, 24 h. Potency, µM (top dose mostly 9.22 µM), most hits filed as activators. hit rate 2.4% among 320,000; further: nearly all actives have a fitted effect of over 60% in size
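Luminescence from an NPC1 promoter-driven luciferase reporter in stably transfected Huh7 cells was measured after 24 h compound treatment at 37 °C, followed by 10 min ambient incubation with luciferase detection reagent.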
SMN2 splice up: qHTS Assay for Enhancers of SMN2 Splice Variant Expression | HEK293 SMN2-luciferase splicing reporter, luminescence, 30-36 h | Potency, µM (titrated, usually from 46.1 µM), hits mostly activators | hit rate 2.8% among 210,000 | AID 1458, 2008; further: nearly all actives have a fitted effect of over 55% in size
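HEK293 cells carry an SMN2 minigene-luciferase reporter in which exon 7 inclusion puts luciferase in frame. Cells were seeded at 2000 cells/well, attached for 10-12 hours, then exposed to compounds for 30-36 hours at 37C before ONE-Glo luminescence.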
Rab9 prom act: qHTS Assay for Rab9 Promoter Activators | Huh7 Rab9 promoter-luciferase reporter, luminescence, 24 h | Potency, µM (titrated, usually from 9.22 µM), most hits filed as activators | hit rate 2.8% among 320,000 | AID 485297, 2010; further: nearly all actives have a fitted effect of over 60% in size
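Measured in stably transfected Huh7 cells bearing a Rab9 promoter–luciferase construct: 24 h compound treatment at 37 °C, followed by luminescence detection.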
p53 reactivation: qHTS assay for re-activators of p53 using a Luc reporter; Potency, µM (highest dose often 92.2 µM), actives largely listed as activators; H1299 p53-A138V BP100-luciferase reporter, luminescence, 24 h; AID 504706, 2011; hit rate 0.063% among 320,000; further: nearly all actives have a fitted effect of over 45% in size
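p53-null H1299 cells stably carrying temperature-sensitive p53-A138V and a BP100-luciferase reporter were pinned with compounds (4-point, 1:5 series) and held 24 hrs at 37 deg C. Luminescence was read 10 min after detection reagent.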
ELG1 genotox: qHTS screen for small molecules that induce genotoxicity in human embryonic kidney (HEK293T) cells expressing luciferase-tagged ELG1 | HEK293T ELG1-luciferase reporter, luminescence, 16 h | Potency, µM (titrated, usually from 46 µM), actives largely listed as activators | hit rate 1.3% among 330,000 | AID 504466, 2011; further: nearly all actives have a fitted effect of over 60% in size
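Reporter readout depends on ELG1 protein level, which increases with genetic stress. After 16 hr compound exposure at 37 °C, luciferase activity was quantified using ONE-Glo.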
Numbers stand for hits; n = inactive; u = inconclusive; x = no result shown. The call rests on the fitted dose curve; in most records, active means well fitted curve in the direction sought with a large enough effect; inconclusive means small, poorly fitted or top-dose-only effect, or another doubt; inactive means no such curve, though single readings can be large; an effect the other way counts as inactive or inconclusive.

SMILES	FLuc counter	NPC1 prom act	SMN2 splice up	Rab9 prom act	p53 reactivation	ELG1 genotox
CCOc1ccc(/C=C2\NC(=S)NC2=O)cc1	16.9µM	n	x	n	n	n
COCc1nnc(NC(=O)c2sc3ccccc3c2Cl)s1	5.4µM	u	n	u	u	u
C=C[C@@H](C1=CC(=O)C(OC)=C(OC)C1=O)c1ccccc1	x	x	n	x	x	x
CC(Sc1nncn1C)C(=O)Nc1nnc(C(C)C)s1 (stereo not given)	n	n	n	n	n	n
N/C(=N\OC(=O)c1ccccc1)c1cccnc1	5.4µM	n	x	n	n	u
Nc1ncnc2c1ncn2[C@@H]1O[C@H](CNC(=O)[C@@H]2C[C@H](F)CN2)[C@@H](O)[C@H]1O	x	x	x	x	n	n
CCn1c(C)cc(C(=O)COC(=O)c2ccccc2[N+](=O)[O-])c1C	x	x	x	x	n	n
O=C(Nc1cc2c(cc1Cl)OCCCO2)c1ccco1	11µM	3.5µM	14µM	3.5µM	u	u
COc1ccc(-c2coc3cc(OC)cc(O)c3c2=O)cc1	1.5µM	0.63µM	13µM	1µM	n	u
Cc1cc(C(=O)COC(=O)c2cnccn2)c(C)n1-c1ccc(Br)cc1	x	x	x	x	n	n
O=C(N/N=C/c1cc(Br)cc(Br)c1O)c1cccc(N2CCCC2=O)c1	u	n	x	n	n	n
Cc1ccc(C(=O)Nc2ccc(-c3nc4ccccc4o3)cc2)cc1Cl	n	x	n	x	x	x
COc1ccc(/C(N)=N/OC(=O)CSc2ccccc2)cc1	4.8µM	u	n	3.2µM	u	u
O=C(Nc1ccc(N2CCOCC2)cc1)c1ccc(Br)o1	4.26µM	0.447µM	x	0.282µM	u	u
O=C(N/N=C\c1ccc(F)cc1)c1ccc(F)cc1	19µM	u	u	u	n	u
CCOC(=O)CCCCCC(=O)Nc1ccc2c(c1)C(=O)N([C@H](C)CO)C[C@@H](C)[C@H](CN(C)S(=O)(=O)c1cn(C)cn1)O2	x	x	x	x	n	n
CCOc1cc(-c2nc(-c3ccc(C)nc3OC)no2)cc(OCC)c1OCC	n	n	n	n	n	n
Cn1c(=N)n(CC(=O)c2ccc(Br)s2)c2ccccc21	8.5µM	n	u	u	u	2.5µM
COc1ccccc1C(=O)N/C(N)=N/c1nc2ccccc2o1	u	u	n	u	n	n
Cc1cccc(C(=O)N[C@H](C(=O)NCCc2ccc(Cl)cc2)C(C)C)c1	n	n	x	n	n	n
Cc1cc(C(=O)COC(=O)c2n[nH]c3ccccc23)c(C)n1C	1.35µM	2.82µM	2.82µM	0.501µM	n	1.16µM
COc1ccccc1/C=N/N(C(C)=O)c1nc(-c2ccc(F)cc2)cs1	n	u	u	6.3µM	n	u
Oc1ccccc1C1NN=C(c2ccccc2)S1 (stereo not given)	0.477µM	u	x	u	n	u
COc1cccc(N2CCN(C(=O)c3cc(C)oc3C)CC2)c1	n	n	x	n	n	n
Nc1c(NCc2ccccc2F)c(=O)[nH]c(=O)n1Cc1ccccc1	21µM	n	n	n	n	n
SMILES	FLuc counter	NPC1 prom act	SMN2 splice up	Rab9 prom act	p53 reactivation	ELG1 genotox
COc1ccc2c(C)c(CCC(=O)NCCc3ccccc3)c(=O)oc2c1	n	x	n	x	x	x
c1ccc(-c2noc(-c3ccc4c(c3)OCO4)n2)cc1	0.477µM	0.447µM	5.01µM	0.282µM	n	0.411µM
Cc1ccc2oc(=O)n(CCCOc3ccccc3)c2c1	23.9µM	u	n	u	n	u
Oc1ccc(/C=N/N2CCN(c3ccccn3)CC2)cc1	u	n	x	n	n	n
O=C(N/N=C/c1ccc2c(c1)OCO2)c1cc(-c2ccco2)nc2ccccc12	0.85µM	n	x	n	n	n
COc1ccc(C2=NNC(c3cc(Cl)cc4c3OCOC4)C2)c(O)c1 (stereo not given)	13µM	n	n	n	n	n
O=C(NCCCCNC(=O)c1ccccc1Cl)c1ccccc1Cl	n	n	x	n	x	n
CCOc1ccc(/C=C/C(=O)NC2CCCCC2)cc1	u	n	x	n	x	n
O=C(O)CN1C(=O)/C(=C\c2ccc(OC(=O)c3ccco3)cc2)SC1=S	7.57µM	n	x	n	n	n
O=C1c2cccnc2-c2ncccc21	n	n	n	n	n	n
CCOC(=O)C1(Cc2ccccc2Cl)CCN(C(=O)c2cnccn2)CC1	15µM	u	x	2.8µM	n	u
COc1ccccc1Nc1nc(-c2sc(NC(=O)c3ccccc3)nc2C)cs1	21µM	n	n	n	n	n
O=C(NC1=NCCS1)c1sc2cc(Cl)cc(Cl)c2c1Cl	n	n	n	n	n	n
O=C(Nc1ccc(S(=O)(=O)N2CCOCC2)cc1)c1ccc([N+](=O)[O-])o1	n	n	x	n	n	n
O=C(/C=C\c1ccc(-c2cccc([N+](=O)[O-])c2)o1)N1CCOCC1	u	u	x	3.55µM	n	u
O=C(CSC(=S)N1CCSCC1)c1ccc(Cl)cc1	3µM	3.2µM	16µM	1.6µM	n	u
COC(=O)Cc1c(C)nc2nc(-c3cccnc3)[nH]n2c1=O	u	n	n	n	n	n
COc1ccccc1N1CCN(C(=O)c2ccc3[nH]c(C)c(C)c3c2)CC1	n	n	x	n	n	u
O=C(Nc1cccc(Cl)c1)C1COc2ccccc2O1 (stereo not given)	u	n	x	n	n	n
COC(=O)CC1Oc2ccc(F)cc2-n2cc(-c3ccc(Cl)cc3)nc21 (stereo not given)	n	x	n	x	x	x
CCOc1ccc2nc(NC(=O)CSC3=NCCS3)sc2c1	15.1µM	u	n	u	u	u
CCOC(=O)CSc1nc(-c2ccncc2)ccc1C#N	u	1.3µM	1.1µM	0.4µM	u	u
CCOC(=O)c1c(C)[nH]c(C(=O)NNC(=O)c2ccccc2)c1C	6.75µM	0.562µM	11.2µM	1.78µM	n	u
CC1CN(C(=O)c2ccc(CNS(=O)(=O)c3cccc(Cl)c3)cc2)CC(C)O1 (stereo not given)	n	n	x	n	x	n
